Results on four compounds are retold here after ChEMBL document CHEMBL3988442, “University of Dundee, Small-Polar-MMV Screening Library” (2021).

Holding throughout (design): scale not given: direction of the effect not stated beside the values
In experiment [1] the target is Protein translocase subunit SecA (Escherichia coli (strain K12)) (UniProt P10408). The experiment can be described thus: Assay to Identify E. coli SecA ATPase Inhibitors. The class given is functional. Conditions: 30 µM.
Experiment [2] has as its target T1, Ubiquitin-activating enzyme e1, putative (Leishmania donovani (strain BPK282A1)) (UniProt E9BSI1).
T1 sequence (whole entry): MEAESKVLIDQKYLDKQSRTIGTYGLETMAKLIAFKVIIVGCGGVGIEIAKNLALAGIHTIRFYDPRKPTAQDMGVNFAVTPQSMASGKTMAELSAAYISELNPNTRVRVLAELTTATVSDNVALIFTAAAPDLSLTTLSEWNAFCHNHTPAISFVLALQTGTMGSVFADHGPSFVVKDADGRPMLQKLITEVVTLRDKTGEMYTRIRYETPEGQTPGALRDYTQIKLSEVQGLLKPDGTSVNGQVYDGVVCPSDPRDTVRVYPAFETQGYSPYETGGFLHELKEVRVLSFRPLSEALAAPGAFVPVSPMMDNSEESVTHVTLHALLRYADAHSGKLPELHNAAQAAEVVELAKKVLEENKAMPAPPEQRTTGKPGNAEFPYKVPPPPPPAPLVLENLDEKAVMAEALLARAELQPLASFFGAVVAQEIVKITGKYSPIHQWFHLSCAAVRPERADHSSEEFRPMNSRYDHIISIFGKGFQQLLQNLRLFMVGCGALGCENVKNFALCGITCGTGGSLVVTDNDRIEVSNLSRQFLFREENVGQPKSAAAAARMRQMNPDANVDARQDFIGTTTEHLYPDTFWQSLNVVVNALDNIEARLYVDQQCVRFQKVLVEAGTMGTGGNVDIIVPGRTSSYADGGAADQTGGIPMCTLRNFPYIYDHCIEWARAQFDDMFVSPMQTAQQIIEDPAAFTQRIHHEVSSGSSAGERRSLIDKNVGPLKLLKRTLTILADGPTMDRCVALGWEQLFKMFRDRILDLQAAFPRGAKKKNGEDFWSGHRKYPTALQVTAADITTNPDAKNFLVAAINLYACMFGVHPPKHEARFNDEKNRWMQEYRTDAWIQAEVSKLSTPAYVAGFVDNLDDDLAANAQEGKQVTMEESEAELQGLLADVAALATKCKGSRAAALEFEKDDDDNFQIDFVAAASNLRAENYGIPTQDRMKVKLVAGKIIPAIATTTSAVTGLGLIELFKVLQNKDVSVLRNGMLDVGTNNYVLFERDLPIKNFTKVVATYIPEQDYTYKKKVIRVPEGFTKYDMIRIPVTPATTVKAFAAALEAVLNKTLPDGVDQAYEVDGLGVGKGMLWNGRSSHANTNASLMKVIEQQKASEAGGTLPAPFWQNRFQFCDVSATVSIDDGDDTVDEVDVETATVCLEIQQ
The experiment can be described thus: Leishmania donovani Ubiquitin Activating Enzyme (LdE1). Conditions: 30 µM. Format: functional.

In experiment [3] the target is T2, Aspartate--tRNA(Asp/Asn) ligase (Mycobacterium tuberculosis (strain ATCC 25618 / H37Rv)) (UniProt P9WFW3). Also: in the data most compounds retested in dose-response had high values.
T2 sequence (whole entry): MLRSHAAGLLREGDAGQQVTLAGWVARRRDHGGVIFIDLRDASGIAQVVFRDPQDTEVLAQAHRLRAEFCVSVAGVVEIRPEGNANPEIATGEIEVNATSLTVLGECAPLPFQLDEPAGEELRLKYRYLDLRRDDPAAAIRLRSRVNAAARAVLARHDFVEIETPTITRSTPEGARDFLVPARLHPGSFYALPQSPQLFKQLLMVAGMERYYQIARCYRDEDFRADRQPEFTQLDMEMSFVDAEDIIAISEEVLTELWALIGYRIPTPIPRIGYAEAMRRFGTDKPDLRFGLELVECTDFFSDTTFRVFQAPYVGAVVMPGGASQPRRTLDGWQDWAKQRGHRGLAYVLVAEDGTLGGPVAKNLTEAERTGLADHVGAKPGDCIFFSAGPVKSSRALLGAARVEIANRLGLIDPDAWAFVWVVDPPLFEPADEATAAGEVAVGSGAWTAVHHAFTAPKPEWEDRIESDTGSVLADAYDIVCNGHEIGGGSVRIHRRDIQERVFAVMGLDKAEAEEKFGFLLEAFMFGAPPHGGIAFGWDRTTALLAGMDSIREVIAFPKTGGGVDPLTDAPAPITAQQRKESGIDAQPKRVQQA
Put plainly: Assay for Asp RNA synthetase-1 from Mycobacterium tuberculosis. Format: functional. Conditions: 30 µM.

The target of experiment [4] is AMP-activated protein kinase, AMPK (Homo sapiens) (UniProt P54646+O43741+P54619+Q9UGJ0+Q9Y478+Q13131+Q9UGI9). Put plainly: AMP-dependent Kinase enzyme assay. An in vitro enzyme assay that detects ADP turnover that is directly proportional to AMPK activity. This uses naive AMPK that is activated during the assay with MK-8722. Format: functional. The following applies: 30 µM.

Experiment [5] concerns the target Sialic acid-binding Ig-like lectin 9 (Homo sapiens) (UniProt Q9Y336). The experiment can be described thus: Hs-Siglec9 ALPHAscreen SOP 20170721. The following applies: 10 µM. (In general: In Alpha technology, singlet oxygen from a donor bead excites a nearby acceptor bead.)
In experiment [6] the test system is Trypanosoma cruzi. Put plainly: Trypanosoma cruzi phosphomannomutase and mannose-1-phosphate guanylyltransferase assay. Format: functional. Conditions: 10 µM.
In experiment [7] the target is T3, Arginase-2, mitochondrial (Homo sapiens) (UniProt P78540).
T3 sequence (whole entry): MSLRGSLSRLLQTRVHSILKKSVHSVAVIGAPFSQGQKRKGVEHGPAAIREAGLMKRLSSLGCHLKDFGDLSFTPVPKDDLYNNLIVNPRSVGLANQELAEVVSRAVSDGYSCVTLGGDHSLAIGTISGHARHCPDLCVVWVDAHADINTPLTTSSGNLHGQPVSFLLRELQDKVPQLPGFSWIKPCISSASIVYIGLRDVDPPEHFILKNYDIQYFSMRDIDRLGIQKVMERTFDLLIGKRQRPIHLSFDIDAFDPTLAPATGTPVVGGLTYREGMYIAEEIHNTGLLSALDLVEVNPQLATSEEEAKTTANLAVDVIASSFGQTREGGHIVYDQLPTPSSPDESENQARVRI
Put plainly: in vitro enzyme assay to detect the production of urea directly proportional to the activity of Arginase II. Also: in the data most compounds retested in dose-response had high values. The class given is functional. Conditions: 33.3 µM.

In experiment [8] the target is T4, Proteasome subunit beta (Trypanosoma cruzi) (UniProt O96673).
T4 sequence (whole entry): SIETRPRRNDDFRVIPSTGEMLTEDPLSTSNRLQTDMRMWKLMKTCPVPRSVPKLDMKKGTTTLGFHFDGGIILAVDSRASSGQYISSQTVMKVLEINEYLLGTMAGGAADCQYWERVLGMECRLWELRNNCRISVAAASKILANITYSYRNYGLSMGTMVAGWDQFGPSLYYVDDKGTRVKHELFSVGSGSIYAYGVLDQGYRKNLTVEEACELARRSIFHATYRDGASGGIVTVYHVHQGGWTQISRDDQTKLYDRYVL
The experiment can be described thus: Trypanosoma cruzi proteasome chymotrypsin-like activity (TcProtChymo) assay. Also: in the data most compounds retested in dose-response had high values. The class given is functional. The following applies: 9.37 µM.

The species entered for experiment [9] is Homo sapiens. Put plainly: To identify inhibition of the IFN signalling (Jak-Stat) pathway via expression of an eGFP reporter gene under the control of an IFN-stimulated response element (ISRE) containing MxA promoter. Format: functional. Conditions: 30 µM. A general note: In a reporter assay the amount or activity of a reporter protein is the signal.
The target in experiment [10] is Shiga toxin 2 (Escherichia coli O157:H7) (UniProt P09385+P09386). Put plainly: E. coli 0.157:H7 Shiga Toxin SOP - stx2 screening assay. Format: functional. Conditions: 30 µM.
Experiment [11] has as its target T5, Tyrosyl-tRNA synthetase, putative (Trypanosoma cruzi (strain CL Brener)) (UniProt Q4DSP6).
T5 sequence (whole entry): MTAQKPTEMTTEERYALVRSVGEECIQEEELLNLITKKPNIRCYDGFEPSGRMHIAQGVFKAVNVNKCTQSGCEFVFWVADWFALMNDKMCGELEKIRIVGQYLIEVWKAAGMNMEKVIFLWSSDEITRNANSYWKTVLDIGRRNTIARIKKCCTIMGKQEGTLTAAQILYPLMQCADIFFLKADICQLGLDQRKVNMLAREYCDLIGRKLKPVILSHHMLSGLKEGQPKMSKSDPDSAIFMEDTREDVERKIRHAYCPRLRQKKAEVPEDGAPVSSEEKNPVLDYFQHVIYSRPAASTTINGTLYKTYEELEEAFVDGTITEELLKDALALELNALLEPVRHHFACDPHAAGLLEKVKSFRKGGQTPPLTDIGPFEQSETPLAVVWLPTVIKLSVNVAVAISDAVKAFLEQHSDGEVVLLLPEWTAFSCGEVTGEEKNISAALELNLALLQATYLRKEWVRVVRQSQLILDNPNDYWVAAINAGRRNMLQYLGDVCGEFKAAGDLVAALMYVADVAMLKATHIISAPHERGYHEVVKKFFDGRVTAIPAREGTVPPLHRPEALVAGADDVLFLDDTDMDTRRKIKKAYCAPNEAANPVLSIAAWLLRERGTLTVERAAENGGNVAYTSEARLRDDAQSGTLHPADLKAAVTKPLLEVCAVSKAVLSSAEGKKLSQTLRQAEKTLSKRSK
The experiment can be described thus: Trypanosoma cruzi tyrosyl tRNA synthetase (TcYRS) _High Tyrosine SOP. Also: in the data most compounds retested in dose-response had high values. The following applies: 30 µM. The class given is functional.

Experiment [12] concerns the target T5, Tyrosyl-tRNA synthetase, putative (Trypanosoma cruzi (strain CL Brener)). Put plainly: Trypanosoma cruzi tyrosyl tRNA synthetase (TcYRS) SOP. Format: functional. Conditions: 30 µM.
The target of experiment [13] is Chromo domain-containing protein 1 (Saccharomyces cerevisiae (strain ATCC 204508 / S288c) (Baker's yeast)) (UniProt P32657). Put plainly: ScCHD-1 Enzyme Inhibition Assay. Also: in the data most compounds retested in dose-response had high values. The class given is functional. The following applies: 30 µM.
Chain of Chromo domain-containing protein 1 (Saccharomyces cerevisiae (strain ATCC 204508 / S288c) (Baker's yeast)) (P32657 whole entry, the tested form may be a part): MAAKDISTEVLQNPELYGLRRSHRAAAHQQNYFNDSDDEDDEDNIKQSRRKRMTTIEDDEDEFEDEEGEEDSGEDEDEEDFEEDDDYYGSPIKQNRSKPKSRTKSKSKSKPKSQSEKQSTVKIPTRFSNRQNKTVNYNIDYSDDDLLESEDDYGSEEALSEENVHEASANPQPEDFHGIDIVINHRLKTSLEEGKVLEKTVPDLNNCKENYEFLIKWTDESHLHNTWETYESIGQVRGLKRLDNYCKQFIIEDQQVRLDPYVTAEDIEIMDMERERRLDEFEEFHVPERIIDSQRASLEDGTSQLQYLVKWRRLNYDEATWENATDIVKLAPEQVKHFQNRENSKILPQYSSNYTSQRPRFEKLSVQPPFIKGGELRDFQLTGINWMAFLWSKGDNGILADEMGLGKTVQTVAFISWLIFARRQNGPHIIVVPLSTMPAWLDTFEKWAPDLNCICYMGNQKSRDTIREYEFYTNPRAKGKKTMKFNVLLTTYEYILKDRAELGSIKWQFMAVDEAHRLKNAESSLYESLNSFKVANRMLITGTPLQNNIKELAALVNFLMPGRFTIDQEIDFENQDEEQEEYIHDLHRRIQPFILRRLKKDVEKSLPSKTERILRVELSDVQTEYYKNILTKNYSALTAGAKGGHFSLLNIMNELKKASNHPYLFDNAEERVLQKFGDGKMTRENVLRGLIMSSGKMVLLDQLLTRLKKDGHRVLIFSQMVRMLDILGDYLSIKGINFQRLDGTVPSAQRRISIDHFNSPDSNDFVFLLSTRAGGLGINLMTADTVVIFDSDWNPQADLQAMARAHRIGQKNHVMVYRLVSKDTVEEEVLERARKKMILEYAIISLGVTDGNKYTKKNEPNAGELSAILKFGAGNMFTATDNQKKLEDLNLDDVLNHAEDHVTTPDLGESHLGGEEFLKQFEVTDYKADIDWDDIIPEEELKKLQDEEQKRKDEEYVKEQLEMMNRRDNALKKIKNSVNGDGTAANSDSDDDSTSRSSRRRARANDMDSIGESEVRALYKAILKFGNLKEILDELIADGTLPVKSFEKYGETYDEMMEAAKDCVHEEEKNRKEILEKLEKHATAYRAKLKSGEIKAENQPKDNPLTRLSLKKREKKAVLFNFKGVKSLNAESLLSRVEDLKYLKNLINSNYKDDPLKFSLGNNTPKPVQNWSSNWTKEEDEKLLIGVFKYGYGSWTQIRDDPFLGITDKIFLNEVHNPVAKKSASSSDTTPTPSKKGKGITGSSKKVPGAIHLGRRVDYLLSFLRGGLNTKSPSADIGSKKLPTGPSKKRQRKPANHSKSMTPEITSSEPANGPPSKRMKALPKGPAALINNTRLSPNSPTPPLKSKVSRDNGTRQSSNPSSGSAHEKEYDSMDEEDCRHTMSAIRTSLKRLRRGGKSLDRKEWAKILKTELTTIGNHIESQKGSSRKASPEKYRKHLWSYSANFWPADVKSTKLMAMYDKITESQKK

For some of these results: Results with a measured potency or affinity are listed apart.

Chain of Protein translocase subunit SecA (Escherichia coli (strain K12)) (P10408 whole entry): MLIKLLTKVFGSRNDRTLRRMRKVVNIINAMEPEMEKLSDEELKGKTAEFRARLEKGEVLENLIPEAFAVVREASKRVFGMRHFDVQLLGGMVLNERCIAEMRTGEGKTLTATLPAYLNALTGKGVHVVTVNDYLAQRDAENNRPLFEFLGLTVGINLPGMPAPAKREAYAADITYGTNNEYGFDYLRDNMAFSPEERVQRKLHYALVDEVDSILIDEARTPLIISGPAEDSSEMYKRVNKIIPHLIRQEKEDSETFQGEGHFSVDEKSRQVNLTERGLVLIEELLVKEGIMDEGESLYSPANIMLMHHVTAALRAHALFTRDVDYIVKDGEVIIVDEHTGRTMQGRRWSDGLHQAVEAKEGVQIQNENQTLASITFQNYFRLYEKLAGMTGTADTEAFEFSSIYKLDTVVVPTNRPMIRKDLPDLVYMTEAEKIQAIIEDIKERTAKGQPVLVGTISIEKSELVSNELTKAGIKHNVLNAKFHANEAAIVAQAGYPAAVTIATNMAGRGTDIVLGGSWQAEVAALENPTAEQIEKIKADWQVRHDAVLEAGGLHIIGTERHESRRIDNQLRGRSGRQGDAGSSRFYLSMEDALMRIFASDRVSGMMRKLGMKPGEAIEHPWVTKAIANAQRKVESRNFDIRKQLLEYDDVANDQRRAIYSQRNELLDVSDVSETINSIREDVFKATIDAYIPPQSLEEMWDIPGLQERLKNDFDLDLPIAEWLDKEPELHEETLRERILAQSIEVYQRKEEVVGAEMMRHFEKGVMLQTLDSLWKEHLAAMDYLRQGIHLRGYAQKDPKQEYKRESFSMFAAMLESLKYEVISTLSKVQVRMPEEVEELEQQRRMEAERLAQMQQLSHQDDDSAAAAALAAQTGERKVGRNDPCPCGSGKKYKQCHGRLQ
Chain of Sialic acid-binding Ig-like lectin 9 (Homo sapiens) (Q9Y336 whole entry): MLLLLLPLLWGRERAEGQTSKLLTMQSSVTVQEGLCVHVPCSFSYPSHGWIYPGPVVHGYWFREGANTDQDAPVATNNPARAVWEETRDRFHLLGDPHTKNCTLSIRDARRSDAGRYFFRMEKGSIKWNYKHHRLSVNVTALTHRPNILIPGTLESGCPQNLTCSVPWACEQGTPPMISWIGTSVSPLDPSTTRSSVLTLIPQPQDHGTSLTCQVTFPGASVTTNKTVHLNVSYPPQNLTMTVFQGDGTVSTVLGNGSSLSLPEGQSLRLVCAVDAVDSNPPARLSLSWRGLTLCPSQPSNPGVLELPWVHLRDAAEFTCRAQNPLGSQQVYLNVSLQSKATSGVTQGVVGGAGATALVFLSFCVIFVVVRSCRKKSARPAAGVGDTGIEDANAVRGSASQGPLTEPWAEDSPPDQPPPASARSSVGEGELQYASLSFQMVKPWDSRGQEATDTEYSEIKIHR

`COc1ccc(C2SCC(=O)Nc3ccsc32)cc1` (configuration not stated): the Percent Effect in experiment [1] is -5.35%; in experiment [2], -12%; in [3], 4.36%; in experiment [4] it was 29%; in experiment [5], 5.11%; in experiment [6], -5.5%. In addition, the Percent Effect was 1.94% in experiment [7]; 13.9% in experiment [8]; 30.7% in [9]; -15.2% in [10]; 10.6% in experiment [11]; 2.56% in experiment [12]. Further, the Percent Effect in [13] amounted to 11.2%.

In the case of `c1ccc(CN2CCO[C@H]3[C@H](OCCN4CCCC4)CC[C@@H]32)nc1`, the Percent Effect in experiment [1] was -1.73%; in [2], -2.67%; in [3], 0.641%; in experiment [4], 2.45%; in experiment [5] it was 8.64%; in experiment [6] it was -2.7%. Moreover, the Percent Effect in experiment [7] is -53.2%; in experiment [8], -0.855%; in [9], -6.91%; in experiment [10], -16.4%; in [11], 4.17%; in experiment [12] it was 5%. Also, in [13], the Percent Effect was determined as 0.266%.

In the case of `Cc1cc(CN2CC[C@H]3C[C@H](C)O[C@@H]3C2)no1`, the Percent Effect in experiment [1] is -1.91%; in experiment [2] it was 18.9%; in experiment [3], -4.38%; in experiment [4] it was -0.664%; in [5] it was -1.18%; in [6] it was 3.23%. For the same compound, the Percent Effect was 5.41% in experiment [7]; 9.96% in [8]; 17.4% in experiment [9]; -1.03% in experiment [10]; 7.57% in [11]; 17.9% in [12]. Besides, in experiment [13], the Percent Effect came to 1.93%.

For `Cc1cc(CN2C[C@@H]3COC[C@]3(CN(C)C)C2)no1`, the Percent Effect in [1] is -1.63%; in [2], -2.7%; in [3], -2.03%; in experiment [4], 7.75%; in experiment [5], 3.28%; in experiment [6] it was -3.42%. For the same compound, the Percent Effect was 1.59% in experiment [7]; 26.4% in [8]; -4.54% in experiment [9]; -2.49% in experiment [10]; 3.24% in experiment [11]; 2.56% in experiment [12]. Moreover, the Percent Effect in experiment [13] is -2.67%.
